# Bioassay records as filed in PubChem BioAssay.
# An excerpt weighted towards active compounds, which were near 7.3% of everything screened.
# p53 reactivation – qHTS assay for re-activators of p53 using a Luc reporter | AID 504706, 2011 | Potency, µM (series often up to 92.2 µM), without a hit: top-dose activity change, positive = activation, actives largely listed as activators | H1299 p53-A138V BP100-luciferase reporter, luminescence, 24 h | 320,000 compounds, 0.063% hits; note: % of control where 0% means no effect; nearly all actives have a fitted effect of over 45% in size
#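 p53-null H1299 cells stably carrying temperature-sensitive p53-A138V and a BP100-luciferase reporter were pinned with compounds (4-point, 1:5 series) and held 24 hrs at 37 deg C. Luminescence was read 10 min after detection reagent.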
# FLuc counter – qHTS profiling assay for firefly luciferase inhibitor/activator using purifed enzyme and Km concentrations of substrates (counterscreen for miR-21 project); AID 588342, 2011; Potency, µM (series often up to 57.5 µM), inactives show at the top dose activity change, negative = inhibition, actives largely listed as inhibitors; purified FLuc, Km substrates, luminescence inhibition; Luciferin 4-monooxygenase (Photinus pyralis), P08659; 360,000 compounds, 6.9% hits;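 note: plate controls were vehicle for no effect and reference inhibitor for full effect; nearly all actives have a fitted effect of over 55% in size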
# Target sequence (P08659 whole entry, looked up): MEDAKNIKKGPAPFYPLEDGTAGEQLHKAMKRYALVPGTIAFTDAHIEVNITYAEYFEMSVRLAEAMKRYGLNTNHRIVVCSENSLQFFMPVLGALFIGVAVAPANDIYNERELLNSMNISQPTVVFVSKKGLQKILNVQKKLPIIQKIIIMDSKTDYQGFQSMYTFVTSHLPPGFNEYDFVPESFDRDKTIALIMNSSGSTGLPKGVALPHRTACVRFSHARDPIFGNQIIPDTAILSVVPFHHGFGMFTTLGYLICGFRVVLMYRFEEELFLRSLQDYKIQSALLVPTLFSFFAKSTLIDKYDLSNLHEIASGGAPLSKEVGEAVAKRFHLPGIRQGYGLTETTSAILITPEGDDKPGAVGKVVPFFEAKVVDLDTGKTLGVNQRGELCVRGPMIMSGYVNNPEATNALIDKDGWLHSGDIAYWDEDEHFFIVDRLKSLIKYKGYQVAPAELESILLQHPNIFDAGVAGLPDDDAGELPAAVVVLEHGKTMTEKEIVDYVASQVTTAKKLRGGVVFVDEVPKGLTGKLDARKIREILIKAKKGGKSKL
#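 Purified P. pyralis luciferase (10nM final) with 10uM D-luciferin and 10uM ATP (Km levels) in 50mM Tris acetate pH 7.5, 10mM Mg acetate, 0.01% Tween-20, 0.05% BSA; qHTS 6-point titration, ~60 µM downward; luminescence read.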
# Rab9 promoter act – qHTS Assay for Rab9 Promoter Activators. Potency, µM (titrated, usually from 9.22 µM), for inactives: at the highest dose activation, negative = inhibition, actives largely listed as activators. 320,000 compounds, 2.8% hits. Huh7 Rab9 promoter-luciferase reporter, luminescence, 24 h; note: % of control where 0% means no effect; nearly all actives have a fitted effect of over 60% in size
#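 Huh7 reporter line, Rab9 promoter upstream of luciferase. Compound exposure 24 h at 37 °C in reduced-serum medium with 10% FBS. Read-out: luminescence.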
# ELG1 genotoxic – qHTS screen for small molecules that induce genotoxicity in human embryonic kidney (HEK293T) cells expressing luciferase-tagged ELG1. 330,000 compounds, 1.3% hits. Potency, µM (highest dose often 46 µM), for the others: at the highest dose activity change, positive = activation, actives largely listed as activators. AID 504466, 2011. HEK293T ELG1-luciferase reporter, luminescence, 16 h; note: % of control where 0% means no effect; nearly all actives have a fitted effect of over 60% in size
#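 Screening used a luciferase reporter fused to human ELG1 in HEK293T cells. Luminescence was read on a CCD plate imager after 16 hr exposure and 30 min ONE-Glo incubation.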
# NPC1 promoter act – qHTS Assay for NPC1 Promoter Activators; Huh7 NPC1 promoter luciferase reporter, 24 h; Potency, µM (highest dose often 9.22 µM), inactives show at the top dose activation, hits mostly activators; 320,000 compounds, 2.4% hits; note: % of control where 0% means no effect; nearly all actives have a fitted effect of over 60% in size
#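 Luminescence read-out of NPC1 promoter-driven luciferase in stably transfected Huh7 cells; compounds delivered in DMSO and left 24 h at 37C, 5% CO2, qHTS titration format.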
# SMN2 splice enh – qHTS Assay for Enhancers of SMN2 Splice Variant Expression. HEK293 SMN2-luciferase splicing reporter, luminescence, 30-36 h. Potency, µM (top dose mostly 46.1 µM), without a hit: at the highest dose activity change, positive = activation, usual class: activators. 210,000 compounds, 2.8% hits; note: % of control where 0% means no effect; nearly all actives have a fitted effect of over 55% in size
#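 qHTS luciferase splicing reporter: luminescence rises when SMN2 exon 7 is included in transfected HEK293 cells. Compound exposure lasted 30-36 h at 37C, with 4.5 mM final sodium butyrate as control, followed by a ONE-Glo read.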
# Starred values were filed as active, the others as inactive; ? = inconclusive; . = not tested or not shown. Calls come from the whole dose curve; as a rule, active = well fitted curve in the direction sought with a large enough effect; inconclusive = small, poorly fitted or top-dose-only effect, or another doubt; inactive = no such curve, though single readings can be large; an effect the other way counts as inactive or inconclusive. Potency is the fitted concentration of half-maximal effect.
SMILES,p53 reactivation,FLuc counter,Rab9 promoter act,ELG1 genotoxic,NPC1 promoter act,SMN2 splice enh
CC(NC(=O)COc1ccc(N(C)S(=O)(=O)c2ccccc2)cc1)c1ccccc1 (stereo unspecified),0%,4%,-3%,-7%,-5%,-29%
CCCCC1CCC(C(=O)N2CC(=O)Nc3ccc(C)cc3C2c2ccc(F)cc2)CC1 (stereo unspecified),.,-7%,.,.,.,4%
Fc1ccc(-c2nnn3c2nc(NCc2ccccc2)c2ccccc23)cc1,-2%,4%,-4%,0%,5%,-1%
COC(=O)/C(=C1\OC(=O)C(c2ccccc2)C1=O)c1ccccc1 (stereo unspecified),.,.,.,.,.,13µM*
COCCNC(=O)Cc1c(C)c2c(cc(C)c3c(C)coc32)oc1=O,-4%,?,-10%,2%,1%,.
Cc1cccc(-c2nc(N3CCN(c4ccc(F)cc4)CC3)c3ccccc3n2)c1,.,3%,.,.,.,-2%
CCOc1ccccc1NC(=O)C1CCN(S(=O)(=O)c2ccc3[nH]c(=O)oc3c2)CC1,.,-18%,.,.,.,.
COC(=O)Nc1nnc(-c2ccccc2OC)s1,4%,11µM*,2.2µM*,?,3.5µM*,.
COc1cc(/C=N/NC(=S)NCCc2ccccc2)cc(OC)c1OC,1%,27µM*,-3%,4%,-1%,.
Cc1cc2c(cc1S(=O)(=O)N(CCO)Cc1ccccc1)OCC(=O)N2,.,6%,.,.,.,.
COc1ccc(OC)c(CC2C(=O)Nc3ccc(Br)cc32)c1 (stereo unspecified),.,-6%,.,.,.,.
COc1ccc(-c2cc(=O)n(-c3ccc([N+](=O)[O-])cc3)[nH]2)cc1,26%,21µM*,-5%,1%,-1%,9%
Cc1ccc(C(=O)CSc2cnc3ccccc3n2)cc1C,?,7.6µM*,-1%,9.2µM*,-3%,-73%
COc1cc(OC)c(NC(=O)c2cc(C(C)=O)n3ccccc23)cc1Cl,.,-2%,.,.,.,.
O=C(N/N=C\c1cccnc1)c1ccc(Br)s1,21%,9.5µM*,18%,10%,22%,.
COc1ccc(C(=O)Nc2ccc(-c3cn4ccsc4n3)cc2)cc1S(=O)(=O)N1CCOCC1,7%,-21%,8%,-15%,-3%,-1%
O=C(/C=C/c1ccccc1)Oc1cccc(C(=S)N2CCOCC2)c1,0%,9.5µM*,-4%,2%,0%,-33%
O=C1/C(=C/c2ccccn2)SC(=S)N1CCc1ccccc1,5%,-3%,3.5µM*,?,?,.
COc1ccc(-c2cc(CNS(=O)(=O)c3ccc(NC(C)=O)cc3)on2)cc1,-4%,-1%,1%,-4%,0%,.
Cc1nc(-c2ccc(C(=O)Nc3cc(S(N)(=O)=O)ccc3C)cc2)cs1,.,?,10%,-8%,12%,.
O=C(Nc1ccccc1)OCC1CCCN2CCCCC12 (stereo unspecified),-3%,-8%,-2%,3%,1%,13%
COC(=O)c1ccc2c(c1)N(Cc1nc(-c3cccc(C)c3)oc1C)C(=O)C1CCCN21 (stereo unspecified),-2%,-1%,2%,9%,1%,10µM*
O=C(NC12CC3CC(CC(C3)C1)C2)c1ccco1,14%,-9%,0%,-5%,2%,.
Nc1nn(-c2cccc(F)n2)cc1-c1ccc(Cl)cc1,?,0.95µM*,0.45µM*,1.2µM*,2.5µM*,18µM*
CCc1noc(C)c1C(=O)NCCc1ccc(F)cc1,-1%,2%,-2%,0%,-1%,.
CCOc1cc(/C=N/NC(=O)Nc2ccccc2)ccc1O,11%,9.5µM*,?,?,14%,.
CC(=O)COc1cccc2ccc(/C=C/c3ccc(Br)s3)nc12,.,19µM*,?,-5%,?,.
COc1ccc(CNC(=O)[C@H](C)[C@H]2C[C@]2(C)[C@H](NC(=O)OCc2ccccc2)c2ccccc2)cc1OC,.,.,.,.,.,-19%
